Laboratory results published in PubChem BioAssay (EPA / NIEHS).
Calls of active or inactive are those of the source. Rule for the calls: active = hit-call score of the fitted dose curve at least 0.9, where 1 is the maximum; inactive = score below 0.9.

test: APR_HepG2_CellLoss_72hr: Apredica 72-hour HepG2 Assay for Cell Loss (AID 2282915); conditions: high-content imaging
Procedure, shortened: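 Cell number comes from Hoechst 33342-labelled nuclei, imaged at 20x after 3.7% formaldehyde fixation. Dosing was 0.39–200 uM, ten concentrations in duplicate, 0.5% DMSO final, for 72 h. Bidirectional fit relative to DMSO baseline.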

outcome, inactive:
CC(C)CCO
CC/C(=C\C(=N/O)C(N)=O)C(C)[N+](=O)[O-] (stereo not given)
CC(C)CCCCCCCOC(=O)CCCCC(=O)OCCCCCCCC(C)C
CCCCCCCCO
O=C(CCCCCCCCc1cccnc1)N1CCC(C=C(c2ccccc2)c2ccccc2)CC1
Cc1ccc(O)cc1
C[C@](N)(Cc1ccc(O)c(O)c1)C(=O)O
Cn1c(=O)c2c(ncn2C)n(C)c1=O

AC50, active:
Cn1cnc([N+](=O)[O-])c1Sc1ncnc2nc[nH]c12 44.8 µM
O=C(OC[C@H]1O[C@@H](OC(=O)c2cc(O)c(O)c(OC(=O)c3cc(O)c(O)c(O)c3)c2)[C@H](OC(=O)c2cc(O)c(O)c(OC(=O)c3cc(O)c(O)c(O)c3)c2)[C@@H](OC(=O)c2cc(O)c(O)c(OC(=O)c3cc(O)c(O)c(O)c3)c2)[C@@H]1OC(=O)c1cc(O)c(O)c(OC(=O)c2cc(O)c(O)c(O)c2)c1)c1cc(O)c(O)c(OC(=O)c2cc(O)c(O)c(O)c2)c1 21.4 µM
CCOc1cccc(-n2cc(C(=O)N3CCN(c4cc(C(=O)O)c5ccccc5c4)CC3)nc2-c2ccc(C)cc2)c1 81.9 µM
CCCCC(CC)COC(=O)CCCCCCCCC(=O)OCC(CC)CCCC (stereo not given) 100 µM
Fc1ccccc1[C@@H](F)COC1CCC(Nc2ncnc3[nH]ncc23)CC1 (stereo not given in full) 59 µM
CC[C@H]1CC[C@H](NCc2cc3c(cc2OC)[C@H]2C[C@H]2C(=O)N3C)[C@H](c2ccccc2)N1 72.5 µM
CCOC(=O)COc1ccc2c(c1)CC(NCC(O)c1cccc(Cl)c1)CC2 (stereo not given) 71.4 µM
